According to PMC7826789 (International Journal of Molecular Sciences, 2021):

Tests used:
Details in all cases: Compound Concentration (nM):1000
SIK = system: T1, SIK
T1 construct: gene SIK1

SLK = system: SLK
SNARK = system: T2, SNARK
T2 construct: gene NUAK2

SNRK = system: SNRK
SRC = system: SRC
SRMS = system: SRMS
SRPK1 = system: SRPK1
SRPK2 = system: SRPK2
SRPK3 = system: SRPK3
STK16 = system: STK16
STK33 = system: STK33
STK35 = system: STK35
STK36 = system: STK36
STK39 = system: STK39
SYK = system: SYK
SgK110 = system: SgK110
TAK1 = system: T3, TAK1
T3 construct: gene MAP3K7

TAOK1 = system: TAOK1
TAOK2 = system: TAOK2
TAOK3 = system: TAOK3
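Note: KINOMEscan scanMAX binding as percent activity remaining versus control; lower means stronger binding.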

| Compound | Percent Control (SIK) | Percent Control (SLK) | Percent Control (SNARK) | Percent Control (SNRK) | Percent Control (SRC) | Percent Control (SRMS) | Percent Control (SRPK1) | Percent Control (SRPK2) | Percent Control (SRPK3) | Percent Control (STK16) | Percent Control (STK33) | Percent Control (STK35) | Percent Control (STK36) | Percent Control (STK39) | Percent Control (SYK) | Percent Control (SgK110) | Percent Control (TAK1) | Percent Control (TAOK1) | Percent Control (TAOK2) | Percent Control (TAOK3) |
| --- | --- | --- | --- | --- | --- | --- | --- | --- | --- | --- | --- | --- | --- | --- | --- | --- | --- | --- | --- | --- |
| CN(C)c1cc2c(Nc3ccc4c(cnn4Cc4ccccc4)c3)ncnc2cn1 [GW282974X] | 29% | 81% | 100% | 88% | 100% | 74% | 82% | 100% | 97% | 88% | 84% | 100% | 100% | 95% | 100% | 100% | 93% | 92% | 86% | 100% |
| Cl.c1ccc(Cc2nc3ccc(Nc4ncnc5ccccc45)cc3[nH]2)cc1 [GR269666A] | 100% | 100% | 100% | 100% | 100% | 100% | 100% | 100% | 78% | 100% | 97% | 100% | 100% | 100% | 100% | 100% | 100% | 100% | 100% | 100% |
| NS(=O)(=O)c1ccc(Nc2ncc(-c3ccccc3)o2)cc1 [GW572399X] | 100% | 100% | 79% | 100% | 100% | 100% | 94% | 100% | 98% | 31% | 100% | 100% | 100% | 100% | 93% | 100% | 100% | 72% | 97% | 86% |
| COc1cccc(-n2ncc3c(N/N=C/c4ccncc4)ncnc32)c1 [GW784752X] | 100% | 100% | 100% | 100% | 54% | 99% | 94% | 100% | 99% | 82% | 100% | 100% | 96% | 100% | 79% | 100% | 97% | 39% | 97% | 91% |
| CCn1c(-c2nonc2N)nc2c(C#CC(C)(C)O)nc(OCCNC)cc21.Cl [GSK949675] | 89% | 100% | 41% | 100% | 100% | 100% | 84% | 100% | 100% | 100% | 100% | 100% | 100% | 98% | 100% | 100% | 85% | 72% | 92% | 90% |
| COc1cccc(-c2c[nH]c3c(N/N=C/c4ccncc4)ncnc23)c1 [GW814408X] | 92% | 76% | 56% | 100% | 27% | 100% | 38% | 100% | 60% | 65% | 84% | 100% | 11% | 100% | 72% | 87% | 100% | 11% | 51% | 32% |
| NS(=O)(=O)c1ccc(N/N=C2\C(=O)Nc3ccc(-c4cnco4)cc32)cc1 [GW276655] | 77% | 86% | 49% | 55% | 83% | 73% | 100% | 100% | 76% | 46% | 100% | 99% | 100% | 88% | 100% | 73% | 32% | 86% | 95% | 98% |
| O=C1Nc2ccc(C(=O)c3ccco3)cc2C1=Cc1cc(Cl)c(O)c(Cl)c1 [GW406108X] | 93% | 100% | 79% | 100% | 100% | 89% | 88% | 100% | 100% | 60% | 86% | 100% | 87% | 81% | 100% | 100% | 30% | 40% | 100% | 85% |
| Cl.O=C(O[C@H]1CN[C@H](C#Cc2cc3ncnc(Nc4ccc5c(cnn5Cc5ccccc5)c4)c3s2)C1)N1CCOCC1 [GSK200398A] | 100% | 98% | 100% | 100% | 100% | 92% | 84% | 85% | 100% | 100% | 90% | 99% | 100% | 83% | 91% | 100% | 100% | 91% | 97% | 100% |
| CC1=C(C(=O)Nc2ccc3[nH]ncc3c2)C(c2ccc(Cl)c(Cl)c2)CC(=O)N1 (stereo not shown) [GSK299115A] | 97% | 98% | 25% | 100% | 80% | 88% | 99% | 100% | 90% | 85% | 82% | 84% | 100% | 81% | 99% | 100% | 82% | 68% | 77% | 81% |
| Cl.O=C(Nc1ccc(Oc2ccc3[nH]c(NC(=O)c4ccco4)nc3c2)cc1)Nc1cc(C(F)(F)F)ccc1F [GW683134A] | 100% | 40% | 100% | 95% | 96% | 100% | 100% | 100% | 84% | 92% | 9.8% | 81% | 100% | 100% | 100% | 100% | 9.1% | 100% | 97% | 100% |
| Nc1ncnc2occ(-c3ccc(NC(=O)Nc4cc(C(F)(F)F)ccc4F)cc3)c12 [GW770249X] | 100% | 6.3% | 87% | 100% | 92% | 91% | 74% | 76% | 63% | 97% | 11% | 95% | 100% | 100% | 38% | 100% | 3.2% | 75% | 67% | 74% |
| C/C(Nc1ccc(S(N)(=O)=O)cc1)=C1/C(=O)Nc2ccccc21 [GW335962X] | 100% | 92% | 65% | 100% | 100% | 91% | 82% | 88% | 87% | 41% | 92% | 95% | 98% | 64% | 94% | 100% | 70% | 81% | 92% | 94% |
| Cl.O=C(Nc1ccc(Oc2ccc3[nH]c(NC(=O)c4ccccc4)nc3c2)cc1)Nc1cc(C(F)(F)F)ccc1F [GW709042A] | 100% | 70% | 92% | 89% | 98% | 91% | 89% | 93% | 70% | 88% | 29% | 95% | 100% | 100% | 99% | 100% | 58% | 90% | 91% | 98% |
| CCc1ccc(Oc2nccc(-c3c(-c4ccc(F)cc4)ncn3C3CCNCC3)n2)cc1 [SB-242719] | 100% | 79% | 87% | 99% | 100% | 91% | 82% | 100% | 88% | 89% | 92% | 100% | 82% | 81% | 85% | 100% | 96% | 82% | 93% | 95% |
| NS(=O)(=O)c1ccc(N/N=C2\C(=O)Nc3ccc(C(=O)NCc4ccncc4)cc32)cc1 [GW300657X] | 95% | 100% | 8.9% | 100% | 100% | 93% | 89% | 6.6% | 72% | 23% | 87% | 93% | 97% | 74% | 73% | 100% | 29% | 84% | 99% | 100% |
| COc1ccc(COc2ccc(Cc3cnc(N)nc3N)cc2OC)cc1 [GW632580X] | 96% | 93% | 88% | 87% | 88% | 100% | 100% | 95% | 100% | 93% | 100% | 100% | 74% | 91% | 100% | 100% | 97% | 100% | 100% | 100% |
| O=C(Nc1n[nH]c2nc(-c3ccc(O)cc3)c(Br)cc12)C1CC1 [SB-725317] | 100% | 41% | 100% | 100% | 100% | 100% | 100% | 100% | 100% | 76% | 96% | 100% | 100% | 99% | 100% | 100% | 95% | 1% | 2.6% | 2.6% |
| CN1CCN(C(=O)c2ccc(NC(=O)Nc3ccc(N(C)c4ccnc(Nc5ccc(CS(C)(=O)=O)cc5)n4)cc3)cc2)CC1.Cl [GW830263A] | 92% | 8.9% | 39% | 78% | 100% | 77% | 2.3% | 80% | 7.7% | 15% | 92% | 71% | 37% | 79% | 34% | 89% | 25% | 71% | 76% | 83% |
| COc1cc(C)c(N(C)C(=O)CN(C)C)cc1Nc1nc(Nc2cccc(F)c2C(N)=O)c2cc[nH]c2n1 [GSK2219385] | 100% | 100% | 100% | 76% | 100% | 100% | 90% | 100% | 100% | 83% | 91% | 98% | 100% | 81% | 100% | 100% | 93% | 100% | 100% | 100% |
